{"source": "PubChem BioAssay (NCI)", "note": "The panel holds about 83,000 compounds, 20% with a hit somewhere; the sample as a whole holds those more often.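 For each line, cells grew in 96-well plates with the test compound present at a single concentration for 48 hours.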 Calls of active or inactive are those of the source."}
{"tested_on": "NCI-H460 lung", "experiment": "NCI-60 one-dose screen, 48 h (100 = growth as untreated, 0 = no growth, -100 = all killed)", "settings": "10 µM unless noted", "procedure": "Growth inhibition of the NCI-H460 human Non-Small Cell Lung tumor cell line is measured as a screen for anti-cancer activity. Cells are grown in 96 well plates and exposed to the test compound for 48 hours. Compounds are tested at a single concentration, which is 10^-5 M for most compounds. The reported endpoint is percent growth (GI% or GIPRCNT), where numbers from 0 - 100% represent growth inhibition, and numbers from -100% - 0 represent cell death. For example, a value of 40 represents 60% growth inhibition. A value of 0 means no net growth occurred over the course of the experiment. A value of -40 indicates 40% of cells at the beginning of the experiment died by the end of the experiment. A value of -100 means all cells are dead at the end of the experiment.\nNCI-60 Human Tumor Cell Lines Screen was performed using the standard one-dose NCI protocol, which is described in more detail at https://dtp.cancer.gov/discovery_development/nci-60/default.htm.\nCompounds with GIPRCNT values below 10 were considered active. Activity score was based on GIPRCNT using the following formula: […]\nScore is 0 for GIPRCNT values of 100 or above, 50 for GIPRCNT values of 0, and 100 for GIPRCNT values of -100."}
{"smiles": "CC1=CC(C)(C)Nc2ccc(Cc3ccc4c(c3)C(C)=CC(C)(C)N4)cc21", "growth": "104% (inactive)"}
{"smiles": "C#CC(F)(F)[C@]1(O)CC[C@H]2[C@@H]3CCC4=CC(=O)CCC4=C3[C@@H](c3ccc(C(C)=O)cc3)C[C@@]21C", "growth": "97.4% (inactive)"}
{"smiles": "Cc1cc(N2CCCCC2)nc(NC2CCCC(Nc3ccnc4cc(Cl)ccc34)C2)n1", "note": "(stereo not given)", "growth": "-64.9% (active)"}
{"smiles": "NC(=NCCCC1(c2ccccc2)CCCC1)Nc1ccc(Cl)cc1", "growth": "-32.8% (active)"}
{"smiles": "COc1cc(-c2nc3ccccc3[nH]2)ccc1OCC(=O)N=Nc1c(O)[nH]c2ccc(Cl)cc12", "growth": "-75.8% (active)"}
{"smiles": "CCCn1c(=O)[nH]c(N)c([C@H]2c3ccccc3Oc3[nH]c(=O)n(CCC)c(=O)c32)c1=O", "growth": "111% (inactive)"}
{"smiles": "COc1cc(/C=C/C(=O)c2cccnc2Nc2ccc(F)cc2)cc(OC)c1OC", "growth": "22.5% (inactive)"}
{"smiles": "O=CNc1ccc2c(c1)Cc1cccc(NC=O)c1-2", "growth": "95.8% (inactive)"}
{"smiles": "COc1cccc(-c2nc3sccn3c2-c2ccnc(NCCCNS(=O)(=O)c3cccc(Cl)c3)c2)c1", "growth": "64.8% (inactive)"}
{"smiles": "CCc1nnc(CNc2ccc(Cl)cc2)o1", "growth": "100% (inactive)"}
{"smiles": "NC(=O)c1cc(Cl)ccc1NC(=O)/C=C/c1ccccc1", "growth": "12.1% (inactive)"}
{"smiles": "CN1CCN(c2nc(NCCCCNc3ccnc4cc(Cl)ccc34)c3ccccc3n2)CC1", "growth": "68.1% (inactive)"}
{"smiles": "COc1ccc(/C=C\\c2cc(OC)c(OC)c(OC)c2)cc1OCC(=O)Nc1ccc2nc(C)sc2c1", "growth": "24.5% (inactive)"}
{"smiles": "CN(C)c1ccc(N=Nc2ccc(Br)cn2)c(O)c1", "growth": "3.96% (active)"}
{"smiles": "COc1nc2c(c(=O)n1C)CN(Cc1ccccc1)C=N2", "growth": "116% (inactive)"}
{"smiles": "CSc1nc(NCCO)c(C#N)c(-c2cccc([N+](=O)[O-])c2)n1", "growth": "101% (inactive)"}
{"smiles": "Cc1ccc(-c2onc3c(=O)[nH]nc(-c4ccccc4)c23)cc1", "growth": "19.1% (inactive)"}
{"smiles": "C#CCOc1ccc2ncnc(N3CCC(NC(=O)CCl)CC3)c2c1", "growth": "81.5% [8.25 µM] (inactive)"}
{"smiles": "Nc1nc2ccc3[nH]ncc3c2c2c1CCCC2", "growth": "2.07% (active)"}
{"smiles": "COc1ccc(C2CC(c3ccc(Cl)cc3)=NN2/C=C2\\SC(=S)N(NC(=O)Cc3ccccc3Nc3c(Cl)cccc3Cl)C2=O)cc1", "note": "(stereo not given)", "growth": "81.8% (inactive)"}
{"smiles": "CSc1nc2c(c(=O)[nH]1)C1(C(=O)Nc3ccccc31)c1c(nc(SC)[nH]c1=O)N2", "growth": "103% (inactive)"}
{"smiles": "Cn1c(=O)[nH]c(=O)c2nc(CCC(=O)NCCC(=O)O)c(=O)[nH]c21", "growth": "103% (inactive)"}
{"smiles": "C#CCOc1ccc2ncnc(NCc3cccc(NC(=O)CCl)c3)c2c1", "growth": "28.2% [8.25 µM] (inactive)"}
{"smiles": "COc1ccc(/C=C\\c2cc(OC)c(OC)c(OC)c2)cc1OC(=O)c1cccc(Cn2cc(CCOC(=O)[C@H](N)Cc3cn(C)c4ccccc34)nn2)c1", "growth": "1.11% (active)"}
{"smiles": "C=CC(=O)Nc1cccc(-c2nc(SC)nc(NCCN3CCOCC3)c2C#N)c1", "growth": "101% (inactive)"}
{"smiles": "Cc1nn(-c2ccc(F)cc2)c2ncnc(Nc3ccc(NC(=O)Nc4ccc(Cl)c(C(F)(F)F)c4)cc3)c12", "growth": "10.9% (inactive)"}
{"smiles": "CC1=C[C@H]2c3c(c(O)c(O)c4oc5c(C)cccc5c(=O)c34)[C@H](c3cc(O)c(O)c4oc5c(C)cccc5c(=O)c34)[C@H]2C(C)(C)C1", "growth": "-44.3% (active)"}
{"smiles": "COC(=O)c1ccc(Cn2cnc3c(N)ncnc32)cc1", "growth": "115% (inactive)"}
{"smiles": "CC[N+](CC)=c1sc2c(s1)C(c1ccc(Cl)cc1)Oc1ccc(Cl)cc1-2", "note": "(stereo not given)", "growth": "-29.6% (active)"}
{"smiles": "COc1ccc(Nc2nc(SC)nc(-c3cccc([N+](=O)[O-])c3)c2C#N)cc1", "growth": "30.4% (inactive)"}
{"smiles": "CCN1CCN(c2nc(NCCCNc3ccnc4cc(Cl)ccc34)c3ccccc3n2)CC1", "growth": "16.3% (inactive)"}
{"smiles": "CCN(CC)CCCCNc1c2ccc(Cl)cc2nc2ccc(OC)cc12", "growth": "-23.8% (active)"}
{"smiles": "CCN1CCN(c2nc(NCCNc3ccnc4cc(Cl)ccc34)c3ccccc3n2)CC1", "growth": "1.75% (active)"}
{"smiles": "Clc1ccc2c(NCCNc3nc(N4CCOCC4)nc4ccccc34)ccnc2c1", "growth": "-29.3% (active)"}
{"smiles": "Nc1ccc(S(=O)(=O)O)c2ccc(N=Nc3ccc(N=Nc4ccc(S(=O)(=O)O)cc4)c4ccccc34)c(O)c12", "growth": "101% (inactive)"}
{"smiles": "O=C1c2ccccc2OC=C(c2ccccc2)N1CCCCNc1ccc(S(=O)(=O)Nc2ncccn2)cc1", "growth": "103% (inactive)"}
{"smiles": "c1ccc(CCNc2ncnc3[nH]ncc23)cc1", "growth": "117% (inactive)"}
{"smiles": "Cc1cc2nc3[nH]c4ccccc4c3nc2cc1C", "growth": "93.8% (inactive)"}
{"smiles": "C#CCOc1ccc2ncnc(N3CCN(C(=O)CCl)CC3)c2c1", "growth": "101% [8.25 µM] (inactive)"}
{"smiles": "COc1cccc(-c2nc3sccn3c2-c2ccnc(NCCNS(=O)(=O)c3ccccc3)c2)c1", "growth": "20% (inactive)"}
